High-throughput results as filed in PubChem BioAssay.
Hits are enriched below; roughly 3.8% of the tested compounds scored in any of these assays.
Jurkat NFkB inh: inhibitors of the PMA/ionomycin-induced NF-kB reporter in Jurkat cells; 330,000 tested, 0.53% active; inhibition, % at 4 µM; PMA/ionomycin-induced NF-kB luciferase reporter, luminescence; in the data active means inhibition above about 50%
A1 inh: inhibitors of the anti-apoptotic protein A1, read as caspase activation. MEF A1-2A-BIM cells, Caspase-Glo 3/7 luminescence, 3 h; percent of clofoctol response, vehicle zero. AID 2462. caspase activation, % (no concentration beside the values). 330,000 tested, 0.066% active;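 active means over half of replicate activation scores above 10%, or exactly half above 10 with the replicate mean above 10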
Beta apoptosis: blocks beta cell apoptosis | INS-1E cytokine-induced death, ATP luminescence, 48 h; percent of positive-control rescue, neutral wells zero | protection from apoptosis, % (no concentration beside the values) | 300,000 tested, 0.8% active | AID 435005;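 active means Every replicate reaches about 75%, or at least half do and their mean reaches it too, limit read from the data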;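 further: higher means more ATP so stronger rescue from cytokine killing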
Mdm2 MdmX PPI: human Mdm2/MdmX binding inhibition. SaOS-2 split-luciferase Mdm2/MdmX complementation, luminescence. inhibition, % at 8 µM. O15151+Q00987. 330,000 tested, 3% active;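 active means inhibition of at least 50% at 8 µM in the primary screen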
Target sequence (O15151 whole entry, looked up): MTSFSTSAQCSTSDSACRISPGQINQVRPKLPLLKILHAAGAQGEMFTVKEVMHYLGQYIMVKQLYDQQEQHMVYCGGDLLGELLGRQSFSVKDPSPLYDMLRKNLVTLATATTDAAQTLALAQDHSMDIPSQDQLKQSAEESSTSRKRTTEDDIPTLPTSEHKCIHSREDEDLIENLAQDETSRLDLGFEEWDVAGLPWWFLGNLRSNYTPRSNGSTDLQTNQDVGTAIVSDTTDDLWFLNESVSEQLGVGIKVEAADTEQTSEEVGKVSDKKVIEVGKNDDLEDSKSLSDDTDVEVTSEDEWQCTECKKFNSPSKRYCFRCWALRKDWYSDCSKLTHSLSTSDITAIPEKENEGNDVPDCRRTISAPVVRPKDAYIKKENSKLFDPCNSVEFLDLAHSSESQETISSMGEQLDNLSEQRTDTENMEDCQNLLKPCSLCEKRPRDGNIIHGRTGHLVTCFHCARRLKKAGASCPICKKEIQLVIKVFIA
Target sequence (Q00987 whole entry, looked up): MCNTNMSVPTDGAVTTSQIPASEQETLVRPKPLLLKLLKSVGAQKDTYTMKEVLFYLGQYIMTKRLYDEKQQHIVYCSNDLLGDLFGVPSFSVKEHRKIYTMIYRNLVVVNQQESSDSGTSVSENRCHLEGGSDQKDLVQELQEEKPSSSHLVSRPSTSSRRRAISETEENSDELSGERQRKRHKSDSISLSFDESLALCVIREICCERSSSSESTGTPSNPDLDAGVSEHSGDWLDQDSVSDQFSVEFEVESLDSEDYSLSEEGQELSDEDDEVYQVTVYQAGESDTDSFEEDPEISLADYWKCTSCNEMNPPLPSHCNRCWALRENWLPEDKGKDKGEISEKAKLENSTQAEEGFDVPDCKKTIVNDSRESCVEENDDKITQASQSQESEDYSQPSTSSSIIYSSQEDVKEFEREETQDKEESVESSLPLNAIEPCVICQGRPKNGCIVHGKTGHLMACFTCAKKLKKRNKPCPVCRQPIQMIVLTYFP
697 NFkB inh: inhibitors of the PMA/ionomycin-induced NF-kB reporter in 697 B cells | 697 B-cell NF-kB luciferase reporter, 16 h | inhibition, % at 4 µM | 330,000 tested, 0.33% active | AID 435022; in the data active means inhibition above about 35%
NTR1 agonist: agonists of human neurotensin receptor NTR1; P30989; NTR1-U2OS beta-arrestin-GFP spot imaging, agonist mode; activation, % at 20 µM; 330,000 tested, 0.17% active; AID 493036;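 active means activation at or above 40% of the spot to cytoplasm intensity ratio, with at least 20 cells analyzed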
Mdm2 MdmX conf: human Mdm2/MdmX binding inhibition, confirmed; inhibition, % at 8 µM; shares compounds with Mdm2 MdmX PPI; luminescent assay; 10,000 tested, 55% active; in the data active means inhibition above about 40%
FLuc counter: counter-screen for Mdm2/MdmX inhibitors: full-length luciferase | shares compounds with Mdm2 MdmX PPI | SaOS-2 full-length luciferase counterscreen, luminescence | inhibition, % at 8 µM | 6,200 tested, 77% active;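 active means mean inhibition at 8 µM reaching about 37%, which flags the compound as non-specific, limit read from the data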;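 further: p53-null SaOS-2 cells with luciferase driven by a doxycycline-inducible promoter; compound on cells about two nights before reading with doxycycline added after day one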
Hits are given with their value; - = inactive; ? = inconclusive; . = not tested or not shown.

SMILES	Jurkat NFkB inh	A1 inh	Beta apoptosis	Mdm2 MdmX PPI	697 NFkB inh	NTR1 agonist	Mdm2 MdmX conf	FLuc counter
Cc1ccc(S(=O)(=O)c2nc(-c3ccccc3Br)oc2N(C)C)cc1	-	-	-	-	-	-	.	.
CC(C)(C)C1CCC(=NNC(=O)c2ccco2)CC1 (centres undefined)	-	-	-	-	-	-	.	.
S=c1[nH]nc(-c2cc(-c3ccccc3)n[nH]2)n1/N=C/C(Br)=C/c1ccccc1	-	-	?	100	-	-	84	-
CN(C)C(CNc1ncnc2ccccc12)c1c(F)cccc1Cl (centres undefined)	-	-	-	-	-	-	.	.
Cc1cc(C)nc(SCCCNCc2ccccc2)n1	-	-	-	-	-	-	.	.
CC(=O)c1ccc(NC(=O)c2ccc(N3C(=O)c4cccnc4C3=O)cc2)cc1	-	-	-	-	-	-	.	.
Cn1c(N)c(C(=O)COC(=O)c2ccccc2C(=O)c2ccc(Cl)c([N+](=O)[O-])c2)c(=O)n(C)c1=O	-	-	-	99	-	-	62	-
Cc1ccc(S(=O)(=O)Nc2cccc(Cl)c2)cc1NC(=O)C1CC1	-	-	-	-	-	-	.	.
Oc1ccc(C23CCCC2C2(CCCC2)c2ccc(O)cc2O3)c(O)c1 (centres undefined)	-	-	-	-	-	-	.	.
Cc1c(NC(=O)N(C)c2ccccc2)c(=O)n(-c2ccccc2)n1C	-	-	-	-	-	-	.	.
Cc1ccc2c(c1)C(=O)C(=O)N2c1ccc(Cl)cc1	-	-	-	-	-	-	.	.
CN(C(=O)c1cccc(C#CC(C)(C)O)c1)C1CCCN(Cc2ccccc2F)C1 (centres undefined)	-	-	.	-	-	-	.	.
Cc1cccn2c(=O)c3cc(C(=O)NCCc4ccccc4)c(=N)n(CC4CCCO4)c3nc12 (centres undefined)	-	-	-	72	-	-	-	.
O=C(NCC(=O)N(c1cccnc1)C(C(=O)NC1CCCC1)c1ccccc1F)c1ccco1 (centres undefined)	-	-	-	-	-	-	.	.
COc1ccc(Cn2c(C)c(C)c(C#N)c2NC(=O)Nc2cccc(C)c2)cc1	-	-	-	54	-	-	-	.
Cn1cnc([N+](=O)[O-])c1S(=O)(=O)c1cccc(Cl)c1	-	7.8	-	68	-	-	-	-
CN(C)S(=O)(=O)c1ccc(C(=O)NCC2CC2(Cl)Cl)cc1 (centres undefined)	-	-	.	-	-	-	.	.
C/C(=N\NC(=O)c1c(Br)c(C)nn1C)c1ccc(NC(=O)C(C)Oc2ccc(Cl)cc2C)cc1 (centres undefined)	-	-	.	62.1	-	-	-	.
Cc1ccc(-c2nc(CS(=O)(=O)CC(=O)NC3CCC(C)CC3)c(C)o2)cc1 (centres undefined)	-	-	-	-	-	-	.	.
Cc1cc(C)cc(S(=O)(=O)c2cnc3ccccc3n2)c1	-	-	-	-	-	-	.	.
COc1cccc(-c2ccc3ncnc(NCc4cccnc4)c3c2)c1	-	-	-	69	-	-	48	-
CCCN(C(=O)CCl)C1=CCCCC1	-	-	-	85	-	-	-	.
NC1=NC(=O)/C(=C/C=C/c2cccs2)S1	-	-	-	-	-	-	.	.
CC(=O)N(Cc1ccc(F)cc1)C1=C(NCCc2ccccc2)C(=O)c2ccccc2C1=O	-	-	106	80	-	-	85	52
COC(=O)c1ccc(C(=O)NC(=S)Nc2ccc3nc(SC)sc3c2)cc1	-	-	-	80.7	-	-	-	.
SMILES	Jurkat NFkB inh	A1 inh	Beta apoptosis	Mdm2 MdmX PPI	697 NFkB inh	NTR1 agonist	Mdm2 MdmX conf	FLuc counter
Cc1ccc2[nH]c3c(=O)n(CC(=O)Nc4ccccc4N4CCN(C)CC4)ncc3c2c1	-	-	-	61	-	-	-	.
CC(C)OC(=O)c1c2nc3ccccc3nc2n2c1[nH]c(=O)c1ccccc12	-	-	-	60	-	-	-	48
COC(=O)c1sc2nc(SCC(=O)N(C)c3ccccc3)n(N)c(=O)c2c1C	-	-	-	56	-	-	-	.
CCOc1ccc(C(=O)NCCC(=O)N2CCC3(CC2)NCCc2[nH]cnc23)cc1	-	-	-	-	-	-	.	.
CC(CN1CCOCC1)OC(=O)c1cccc(Cl)c1 (centres undefined)	-	-	.	-	-	-	.	.
CCN(CC)C(=O)[C@H]1C[C@H](CC(=O)NCc2cccc(C(F)(F)F)c2)C(=O)N2CCc3c([nH]c4cc(-c5ccco5)ccc34)[C@]12C	.	.	.	53	-	-	-	.
